Source: PubChem BioAssay (National Center for Advancing Translational Sciences (NCATS))
Shown are actives, neighbours in structure and some others; about 12% of the full set was active somewhere.
JMJD2A Tudor inh: qHTS Assay for Inhibitors of JMJD2A-Tudor Domain | AlphaScreen JMJD2A-Tudor / H3K4me3 peptide binding | Potency, µM (titrated, usually from 114 µM), for the others: at the top dose activity change, negative = inhibition, actives largely listed as inhibitors | hit rate 4.4% among 390,000 | Lysine-specific demethylase 4A (Homo sapiens), O75164 | AID 504339, 2011; also: % is scaled to controls: 0 for no effect and ±100 for the full control effect; nearly all actives have a fitted effect of over 50% in size
HP1b binding inh: HTS for Inhibitors of HP1-beta Chromodomain Interactions with Methylated Histone Tails; Chromobox protein homolog 1 (Homo sapiens), P83916; AlphaScreen HP1-beta / biotin-H3K9me3 peptide binding; Potency, µM (series often up to 114 µM), without a hit: at the top dose activity change, negative = inhibition, hits mostly inhibitors; hit rate 0.56% among 390,000; AID 540317, 2011; also: nearly all actives have a fitted effect of over 70% in size
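Compound inhibition of the preformed complex between 50 nM HP1-beta and 50 nM biotinylated H3K9me3 peptide was read by AlphaScreen. Buffer was PBS pH 7.4 with 0.01% Tween-20. Incubations ran 30 min at room temperature, with 10 ug/mL donor/acceptor beads.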
BAZ2B block: qHTS Assay for Inhibitors of BAZ2B; Bromodomain adjacent to zinc finger domain protein 2B (Homo sapiens), Q9UIF8; hit rate 4.4% among 360,000; Potency, µM (doses to about 114 µM), without a hit: at the top dose activity change, negative = inhibition, most hits filed as inhibitors; AlphaScreen BAZ2B-H3K14Ac peptide displacement; also: % is scaled to controls: 0 for no effect and ±100 for the full control effect; nearly all actives have a fitted effect of over 60% in size
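Multi-concentration screen (max 110 uM) measuring displacement of acetylated histone H3 peptide from BAZ2B by AlphaScreen, using 50 nM protein, 50 nM peptide and 10 ug/mL streptavidin donor plus Ni-chelate acceptor beads.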
Sfp inh: qHTS Assay for Inhibitors of Bacillus subtilis Sfp phosphopantetheinyl transferase (PPTase) | Biochemical Sfp PPTase activity, qHTS | hit rate 3.5% among 310,000 | 4'-phosphopantetheinyl transferase ffp (Bacillus subtilis), Q9F4F7 | AID 1490, 2009 | Potency, µM, without a hit: largest response in the series, negative = inhibition, most hits filed as inhibitors;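 also: the enzyme is Sfp with the accession as filed and its product quenches rhodamine fluorescence; 0% = enzyme reaction without inhibitor and -100% = no enzyme wells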
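Fluorescence-quenching assay: 15 nM Sfp-PPTase preincubated 15 min at room temperature with compound, then 5 uM rhodamine-CoA and 12.5 uM BHQ-2-labelled YbbR peptide added. Fluorescence (ex 525/em 598 nm) read at start and after 30 min; difference gives rate.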
G9a inh: qHTS Assay for Inhibitors of Histone Lysine Methyltransferase G9a; Histone-lysine N-methyltransferase EHMT2 (Homo sapiens), Q96KQ7; hit rate 8.8% among 350,000; Potency, µM (series often up to 102 µM), for inactives: top-dose activity, negative = inhibition, actives largely listed as inhibitors; G9a H3K9 monomethylation, AlphaScreen, 2 h; also: % is scaled to controls: 0 for no effect and ±100 for the full control effect; nearly all actives have a fitted effect of over 75% in size
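G9a (20 nM) was preincubated 15 min with compound, then reacted 2 h at room temperature with 500 nM biotin-H3K9 peptide and 20 µM SAM. Monomethyl-H3K9 detected by AlphaScreen using anti-H3K9me1 antibody.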
* hit, by the source's call; ? = inconclusive; . = no result shown; [ ] = another dose, or the depositor's remark. Calls follow the shape of the dose curve; as a rule, active = well fitted curve in the direction sought with a large enough effect; inconclusive = small, poorly fitted or top-dose-only effect, or another doubt; inactive = no such curve, though single readings can be large; an effect the other way counts as inactive or inconclusive. Potency is read from the fitted curve at half-maximal effect.

SMILES	JMJD2A Tudor inh	HP1b binding inh	BAZ2B block	Sfp inh	G9a inh
CCOC(=O)c1nsnc1NCCSC(=N)N	-3%	15%	10%	3%	8.9µM*
COC(=O)c1sc2ccccc2c1C(=O)OC	9%	33%	7%	6%	?
C[N+]1(CC#CC(O)(c2ccccc2)c2ccccc2)CCCC1	?	5%	-32%	4%	8.9µM*
CCOC(=O)c1scc(-c2ccc(C)cc2)c1S(=O)(=O)N1CCN(c2ccccc2)CC1	-25%	34%	?	.	-25%[59 µM]
Cc1cccc(CNS(=O)(=O)c2ccc3[nH]c(=O)ccc3c2)c1	0%	32%[57 µM]	0%	.	0%[59 µM]
Cc1cccc(-n2c(CNC(=O)Cc3ccccc3)n[nH]c2=S)c1	4µM*	36%	-14%	13%	20µM*
Cc1cccc(Cn2c(C)c(CNC3CCCCC3)c(C(=O)O)c2C)c1	-18%	15%	-5%	.	-2%[59 µM]
COc1cc2nc(CN(C)CC(=O)Nc3ccc(N4CCOCC4)cc3)[nH]c(=O)c2cc1OC	2%[57.1 µM]	-17%	-8%	3.5µM*	-6%[59 µM]
Cc1ccc(CN(C(=O)Cn2nnc3ccccc32)C(C(=O)NCc2ccco2)c2ccc(C)o2)cc1 (configuration not stated)	-10%	33%	-4%	19%	-4%[59 µM]
Cc1ccc(CNC(=O)c2ccc(CSCc3cccc(C)c3)o2)cc1	15%	45%	26%	.	4%[59 µM]
Cc1c(NC(=S)N/N=C/c2ccc(O)cc2)c(=O)n(-c2ccccc2)n1C	-18%	33%	4%	-20%	4%
CC(C)(C)NC(=O)C(c1ccc(I)cc1)N(CCN1CCOCC1)C(=O)CCCNC(=O)c1ccccc1 (configuration not stated)	.	.	.	24%	.
CCc1cccc(OCCCCNCCO)c1	-24%[11.4 µM]	11%	56µM*	-10%	10µM*
CCCOc1ccc(OCCN2CCCC(C)C2)cc1 (configuration not stated)	?	39%	56µM*	-45%	14µM*
Cc1cccc(Cn2c(COc3ccccc3)nc3ccccc32)c1	53%	79%	95%	.	53%[59 µM]
Cc1ccccc1[C@@H](NC(=O)OC(C)(C)C)C(=O)OC(C)(C)C	4%	52%	6%	.	10%[0.501 µM]
COc1ccc([C@H]2/C=C\CN(Cc3ccc(N(C)C)cc3)[C@@H](C)C(=O)N2Cc2ccc(F)cc2)cc1	18µM*	?	.	.	.
CC1CCN(C(=O)CSc2nc(=O)n3ccccc3n2)CC1	-9%	9%	-5%	.	-3%
CCOc1ccc(NC(=O)Cn2c(=O)n(Cc3nc(-c4ccccc4)no3)c(=O)c3ccccc32)cc1	-12%	-7%	-6%	.	-7%[59 µM]
O=C(CSc1nnc(CNC(=O)c2ccccc2F)o1)NC1CCCC1	1%	51%	3%	4%	8%
CCOc1ccc(-c2ccc(SCC(=O)Nc3nnc(CC)s3)nn2)cc1	-18%	10%	-2%	3%	28µM*
CCC(C)(C)c1ccc(OCCCC[n+]2cccc(C)c2C)c(C(C)(C)CC)c1	-14%	27%	-12%	45µM*	.
CC[C@@H](C)[C@@H](CO[C@@H](Cc1ccccc1)C(=O)N[C@@H](CCS(C)(=O)=O)C(=O)OC(C)C)NC[C@@H](N)CS	.	.	.	-27%	22µM*
CC1CCCCN1S(=O)(=O)c1ccc(S(=O)(=O)N2CCN(c3ccccc3)CC2)cc1 (configuration not stated)	-1%	30%	7%	21%	50µM*
CCOC(=O)c1sc2nc3n(c(=O)c2c1C)CCC(C)CC3 (configuration not stated)	-13%	-10%	11%	22µM*	10µM*
Cc1ccc(N2C(=O)Cc3ccccc3C2=O)cc1	-28%	-7%	-22%	7%	-14%
